Assay results taken from the supplement of paper PMC10981050.
“And” between values parts separate entries of the source, which are not always exact repeats. Equal entries are not always repeated. Structures can show the parent of a compound that is named as a salt.

How the values were obtained:
Assay in all cases: cell viability relative to vehicle control; higher = less cytotoxic
Conditions in all cases: 10 µM
K562 = test system: K562
In short: (§1)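 Four leukaemia lines, as CRISPR-edited mutant clones and isogenic wild-type clones, were tested against Selleck bioactive, kinase and epigenetic probe libraries after removal of identity-inconsistent compounds. Cells were exposed to a single 10 µM dose for 48 h, and CellTiter-Glo luminescence was then read. Viability was calculated relative to the on-plate vehicle control.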

MARIMO = test system: MARIMO
In short: as §1

MOLM14 = test system: MOLM14
In short: as §1

OCI-AML2 = test system: OCI-AML2
In short: as §1

SMILES	cell viability (K562; SRSF2 genotype: SRSF2 P95H/wt)	cell viability (K562; SRSF2 genotype: SRSF2 wt/wt) [%]	cell viability (MARIMO; SRSF2 genotype: SRSF2 P95H/wt) [%]	cell viability (MARIMO; SRSF2 genotype: SRSF2 wt/wt) [%]	cell viability (MOLM14; SRSF2 genotype: SRSF2 P95H/wt) [%]	cell viability (MOLM14; SRSF2 genotype: SRSF2 wt/wt) [%]	cell viability (OCI-AML2; SRSF2 genotype: P95H/wt) [%]	cell viability (OCI-AML2; SRSF2 genotype: wt/wt) [%]
CN(C)C(=O)c1ccc(S(=O)(=O)c2ccc(NC(=O)C(C)(O)C(F)(F)F)c(Cl)c2)cc1 (stereo not given)	75.7% and 74.8%	74.2	60.1	58	78.4	84.5	52.9	55.2
COc1ccc(-c2cnc3c(-c4cccc5ncccc45)cnn3c2)cc1	98.9% and 100%	92.7	104	112	93	108	90.4	91.5
COc1cc2c(cc1OC)[C@H]1[C@@H](C)c3ccc(OC)c(OC)c3CN1CC2 [Corydaline]	84.4% and 88.8%	86.6	83.2	82	89.4	90.9	73.8	79.1
Cc1nccn1CC1CCc2c(c3ccccc3n2C)C1=O (stereo not given) [Ondansetron Hydrochloride Dihydrate]	95.8% and 94.2%	91.5	95.9	108	97.4	97.4	88.6	99.1
CCS(=O)(=O)N1CCC([C@@H](C)n2c(C)c(C(=O)NCc3c(OC)cc(C)[nH]c3=O)c3ccccc32)CC1	100% and 98.2%	95.7	99.8	111	100	99	107	109
CC(=O)SCC(Cc1ccccc1)C(=O)NCC(=O)OCc1ccccc1 (stereo not given) [Racecadotril (Acetorphan)]	108% and 106%	103	98.3	99	106	105	118	102
COC(=O)c1cc(OC)c(OC)c(OC)c1 [Methyl EudesMate]	103% and 105%	100	97.6	109	108	106	102	110
N#Cc1ccc2[nH]c(O)c(-c3ccc(CN4CCOCC4)cn3)c2c1	73.5% and 54.9%	78.4	81.4	97.9	71.2	93.3	98.7	123
COc1cc(-c2oc3cc(O)cc(O)c3c(=O)c2OC2OC(COC3OC(C)C(O)C(O)C3O)C(O)C(O)C2OC2OC(C)C(O)C(O)C2O)ccc1O (stereo not given) [Typhaneoside]	103%	98.7	93.9	106	98.5	106	110	105
CC(C)n1nc(-c2ccc(NC(=O)Nc3cc(C(F)(F)F)ccc3F)cc2)c2c(N)ncnc21	26.5% and 30.8%	19	8.66	4.51	1.98	0.7	2.08	8.47
